Screening results from PubChem.
Rows were chosen to be rich in hits. Some 2.5% of all compounds tested hit in one or more screens of this group.
Cruzain inh noDet: qHTS Assay for Promiscuous and Specific Inhibitors of Cruzain (without detergent); Cruzipain (Trypanosoma cruzi), P25779; Potency, µM, for the others: max response, negative = inhibition, most hits filed as inhibitors; AID 1476, 2009; purified cruzain, Z-FR-AMC fluorescence, no detergent; 200,000 tested, 2.3% active;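 also: plate controls were enzyme without inhibitor for no effect and buffer without enzyme for full effect; nearly all actives have a fitted effect of over 40% in size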
Target sequence (P25779 123-467 limits assumed): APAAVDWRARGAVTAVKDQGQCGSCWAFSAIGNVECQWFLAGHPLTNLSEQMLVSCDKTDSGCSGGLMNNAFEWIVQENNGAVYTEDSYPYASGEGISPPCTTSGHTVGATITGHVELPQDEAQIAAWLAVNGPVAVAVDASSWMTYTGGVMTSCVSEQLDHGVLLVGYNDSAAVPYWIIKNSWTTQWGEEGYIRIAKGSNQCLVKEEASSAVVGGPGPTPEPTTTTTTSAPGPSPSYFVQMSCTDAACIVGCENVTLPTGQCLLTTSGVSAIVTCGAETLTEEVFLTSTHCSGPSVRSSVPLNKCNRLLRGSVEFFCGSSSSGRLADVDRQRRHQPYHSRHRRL
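Detergent-free condition (0.00005% Triton X-100) in acetate buffer pH 5.5 with DTT. 1.5 nM enzyme and compound were pre-mixed 15 min, then 2 uM Z-FR-AMC substrate added; reaction progress from fluorescence change between first and third reads (60 s).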
Cruzain Triton: qHTS Assay for Promiscuous and Specific Inhibitors of Cruzain (with detergent) | Potency, µM, for the others: max response, negative = inhibition, usual class: inhibitors | 200,000 tested, 0.43% active | purified cruzain, Z-FR-AMC fluorescence, 0.01% Triton | Cruzipain (Trypanosoma cruzi), P25779 | AID 1478, 2009;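 also: plate controls were neutral wells for no effect and buffer without enzyme for full effect; nearly all actives have a fitted effect of over 40% in size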
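Steps: dispense cruzain (1.5 nM final) in acetate buffer pH 5.5 with DTT and 0.01% Triton X-100; pin-transfer compounds; incubate 15 min RT; add Z-FR-AMC (2 uM final); read fluorescence every 30 s, using the 60 s intensity change.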
* = called active by the depositor; u = inconclusive; ! = not active in a repeat. Calls follow the shape of the dose curve; as a rule, active = well fitted curve in the direction sought with a large enough effect; inconclusive = small, poorly fitted or top-dose-only effect, or another doubt; inactive = no such curve, though single readings can be large; an effect the other way counts as inactive or inconclusive. Potency is read from the fitted curve at half-maximal effect.

SMILES | Cruzain inh noDet | Cruzain Triton
COc1ccccc1NC(=O)c1ccc(NC(=O)COC(=O)C(C)C)cc1 | 3.0% | -3.9%
CCn1c2ccccc2c2cc(/C=N/n3cnnc3)ccc21 | -7.0% | -10.9%
O=C(CSc1nc2ccccc2s1)NCCOc1ccccc1 | -0.1% | -5.5%
CC12CCC(C(=O)N(CSC(=S)N/N=C\c3ccccc3)C1=O)C2(C)C (stereo unspecified) | -1.3% | -3.2%
Cc1ccc(C(=O)c2c(C)oc3c2C(=O)C(=O)c2ccccc2-3)cc1 | u | -4.3%
Cc1cc(C)cc(-n2c(C)cc(/C=C3\C(=N)N4N=C(CC(C)C)SC4=NC3=O)c2C)c1 | 25.1µM* | -7.3%
O=C1CS(=O)(=O)C2(C(=O)N(Cc3ccccc3)c3ccccc32)N1c1ccccc1 (stereo unspecified) | u | 0.9%
CC(=O)Nc1cc(NC(C)=O)cc(-c2nc3ccccc3[nH]2)c1 | -3.0% | -2.5%
Cc1ccccc1NC(=O)CCC(=O)OCC(=O)c1ccc(-c2ccccc2)cc1 | 12.6µM* | 2.8%
COc1ccc(Cl)cc1C(=O)NNC(=S)NC(=O)c1cc(-c2ccc(Cl)cc2)nc2ccccc12 | 3.16µM* | 0.4%
COC(=O)c1ccc(CSc2nnc(NC(=O)c3cc4c(s3)CCCC4)s2)cc1 | 6.31µM* | -6.9%
COc1cc(/C=N/Nc2nc3ccccc3s2)ccc1OC(=O)c1ccccc1F | u | -3.1%
CC(=O)c1ccc(NC(=O)CN(C)S(=O)(=O)c2cccc3nsnc23)cc1 | -0.6% | -4.3%
O=C(CSc1ncnc2scc(-c3ccc(Cl)cc3)c12)NCc1ccc2c(c1)OCO2 | u | -0.7%
CN(C)c1ccc(NC(=O)c2ccc([N+](=O)[O-])cc2Cl)cc1 | u | -0.8%
CCC(=O)Nc1ccc(Nc2ccccc2)cc1 | -9.8% | 0.1%
Clc1cccc(-n2cc(-c3ccccc3)c3c(N4CCCCC4)ncnc32)c1 | -6.0% | -0.2%
Cc1ccc(Cl)cc1N(C)C(=O)c1cc2ccc3cccnc3c2[nH]1 | 26.1% | -7.3%
Cc1sc(NC(=O)c2cc(-c3ccccc3)nc3ccccc23)c(C(N)=O)c1C | -9.8% | -4.4%
CCOC(=O)CNC(=O)O[C@@H]1C(=O)c2cc(OC)ccc2O[C@H]1c1cccc(OC)c1 | -0.5% | 3.5%
CC(=O)[C@@H]1[C@H]2[C@H](C(=O)[C@H]3OC[C@@H]2O3)[C@H]2C=Cc3ccccc3N21 | u | -3.8%
Cc1cc(C(=O)COC(=O)Cc2n[nH]c(=O)c3ccccc23)c(C)n1-c1ccc2c(c1)OCCO2 | 15.8µM* | -3.6%
O=C(CN1C(=O)/C(=C\C=C\c2ccccc2)SC1=S)Nc1ccc(F)cc1 | 6.31µM* | -6.9%
CCOC(=O)c1c(NC(=O)C2=C(C)NC(=S)NC2c2ccc(CC)cc2)sc(C)c1C (stereo unspecified) | 10µM* | -4.7%
Nc1nc(Cl)cc(NCCO)n1 | -0.3% | 1.2%
SMILES | Cruzain inh noDet | Cruzain Triton
Cc1nnc(N/N=C/c2cccc(OCc3ccc(Cl)c(Cl)c3)c2)n1N | u | 22.4µM*
Cc1ccnc(NC(=O)c2ccc(COc3ccc(Cl)cc3)o2)c1 | 0.7% | -6.1%
CCc1ccccc1NC(=O)CSc1ncc2c(n1)-c1ccccc1N(C)S2(=O)=O | 12.6% | 6.0%
CCCc1nn2c(=O)cc(COc3ccc(/C=C(\C#N)C(=O)Nc4ccc(F)cc4)cc3)nc2s1 | -5.7% | 0.5%
COc1ccc(N=C2C(=Nc3ccc(OC)cc3)N(c3ccc(OC)cc3)C(=S)N2C(=O)c2ccc(OC)cc2)cc1 | 5.01µM* | -4.7%
COc1cc(OC)c(OC)cc1/C=N/NC(=O)C[n+]1ccccc1 | -12.6% | -4.7%
Cc1ccc(NC(=O)CSc2nnnn2-c2ccc3c(c2)OCO3)cc1C | 25.1µM* | 3.6%
COc1ccc(-n2ncc3c2ncn2nc(-c4ccc(Cl)cc4Cl)nc32)cc1 | -2.5% | -0.8%
COc1ccc(/C=C/C(=O)Nc2ccc(-n3nncc3-c3ccc(OC)c(OC)c3)cc2)cc1OC | u | -14.7%
O=C(/C=C1\SC(=O)N(CC(=O)Nc2ccc(F)cc2)C1=O)Nc1ccc(Cl)cc1 | 25.1µM* | -0.9%
O=C(Cn1c(-c2cccs2)cc2cc(F)ccc21)NCCc1ccc(Cl)cc1 | 12.6µM* | -1.9%
CCC(C)NC(=O)c1cnn(-c2cccc(F)c2)c1-n1cccc1 (stereo unspecified) | -5.8% | 0.2%
CCN(CC)c1ccc(S(=O)(=O)Nc2cc(Cl)ccc2Cl)cc1NC(=S)NC(=O)C1CCCC1 | 31.6µM* | -2.1%
Clc1ccc(-c2nnc(-c3ccco3)nc2N2CCCCC2)cc1 | -27.3% | -21.3%
N/C(=N/O)c1nc(N2CCCC2)nc(N(c2ccccc2)c2ccccc2)n1 | -2.5% | -11.7%
CCn1nnc2cc(C(=O)Nc3ccc(C)cc3Br)ccc21 | -3.4% | 3.6%
CC(C)NC(=O)Cn1nc(N2CCN(c3ccccc3)CC2)ccc1=O | -15.1% | -2.0%
Cc1ccc(-c2nc3ccccc3[nH]2)cc1NC(=O)COc1ccc(Cl)cc1Cl | 16.5% | -1.1%
Cc1cc(C)c2nc(SCC(=O)Nc3ccc(S(=O)(=O)N4CCCC4)cc3)c(C)cc2c1 | 12.6µM* | -8.4%
CCOC(=O)c1sc(NC(=O)COC(=O)CNC(=O)C2CCCCC2)c(C(=O)OCC)c1C | -29.3% | 2.24µM*
c1cc(-c2ccncc2)ccn1 | -4.8% | 0.9%
O=C(CNC(=O)C1CCCCC1)OCc1cc(=O)oc2ccc3ccccc3c12 | -19.6% | 3.16µM*
CCOc1ccccc1Nc1sc(C(=O)c2ccccc2)c(N)c1C(=O)Nc1ccccc1 | u | -1.9%
Cc1c(NC(=O)c2ccccc2)cc(C(C)C)c(O)c1S(=O)(=O)c1ccc(Cl)cc1 | u | -2.4%
Cc1cccc(-c2nc3c(cnn3-c3ccccc3)c(=O)n2-c2ccc(Br)cc2)c1 | -8.6% | -11.3%
SMILES | Cruzain inh noDet | Cruzain Triton
O=C(O)C[C@H]1OCC=C2C[N@@+]3([O-])CC[C@]45c6ccccc6N[C@@H]4[C@@H]1[C@H]2C[C@H]53 | 0.7% | 5.9%
CCOc1ccc(C(=O)NCCc2sc(-c3ccc(F)cc3)nc2C)cc1 | 15.8% | -11.9%
Cc1cc2oc(=O)cc(-c3ccccc3)c2c(C)c1-c1ccc(N(C)C)cc1 | 14.1µM* | 0.9%
Fc1ccccc1-n1ncc2c1ncn1nc(-c3ccccc3Cl)nc21 | -16.2% | -0.4%
CCN(CC)C(=O)Cn1c(SCC(=O)Nc2ccc(F)cc2)nc2ccccc21 | 5.3% | -2.0%
O=c1/c(=C\c2cccn2-c2ccccc2)sc2nc3ccccc3n12 | u | 3.3%
Cc1ccccc1CS(=O)(=O)c1nnc([C@H](Cc2ccccc2)NC(=O)OC(C)(C)C)o1 | u | 14.1µM*
CC(C)C(=O)NNC(=O)CSc1nc(C2CCCCC2)nc2ccccc12 | -7.7% | 2.3%
NC(=S)NNC(=O)Nc1ccc(Cl)c(Cl)c1 | 2µM* | 3.16µM*
O=C(CSc1nc(-c2ccccc2)c(-c2ccccc2)o1)Nc1nncs1 | 6.5% | -0.4%
COc1ccc(C(=O)c2sc(Nc3ccccc3)c(C(=O)Nc3ccc(OC)c(OC)c3)c2N)cc1 | -22.2% | -6.7%
COC(=O)c1ccc(NC(=O)CSc2cn(CC(=O)N3CCCCCC3)c3ccccc23)cc1 | u | -6.7%
